The values that follow come from PubChem BioAssay (EPA / NIEHS).

Inconclusive results are not listed. Active and inactive are the calls of the source. The calls were made as follows: active = hit-call score of the fitted dose curve at least 0.9, where 1 is the maximum; inconclusive = response in the unintended direction; inactive = score below 0.9.

bovine Estrogen Receptor (ER), ESR1 (gene 407238), sequence (P49884 whole entry, looked up): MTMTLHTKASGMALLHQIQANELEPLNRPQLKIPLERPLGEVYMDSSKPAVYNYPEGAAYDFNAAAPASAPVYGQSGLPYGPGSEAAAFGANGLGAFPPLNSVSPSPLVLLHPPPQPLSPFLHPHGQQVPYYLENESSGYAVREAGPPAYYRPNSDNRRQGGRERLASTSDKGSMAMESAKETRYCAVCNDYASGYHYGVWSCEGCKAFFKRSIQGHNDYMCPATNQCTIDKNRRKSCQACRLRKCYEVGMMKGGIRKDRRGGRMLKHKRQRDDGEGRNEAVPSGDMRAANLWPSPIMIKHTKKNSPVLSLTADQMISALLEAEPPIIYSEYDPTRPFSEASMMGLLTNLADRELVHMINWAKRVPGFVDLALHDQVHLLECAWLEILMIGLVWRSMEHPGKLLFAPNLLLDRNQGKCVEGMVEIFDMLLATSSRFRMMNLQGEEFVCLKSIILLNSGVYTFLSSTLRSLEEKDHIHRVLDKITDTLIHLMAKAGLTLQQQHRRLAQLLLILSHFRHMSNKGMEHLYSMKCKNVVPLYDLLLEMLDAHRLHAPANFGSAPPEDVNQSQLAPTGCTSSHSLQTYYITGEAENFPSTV

For this assay, the target named is bovine Estrogen Receptor (ER), ESR1 (gene 407238) (UniProt P49884). Briefly: NVS_NR_bER: NovaScreen (NVS) Nuclear Receptor Binding Assay for bovine Estrogen Receptor (ER) (AID 2283345).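 Also: actives lower the bound radioligand count which means they displace the ER ligand.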 An outline of the steps:
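Scintillation counting of displaced radioligand gave the readout; bovine uterine membrane extract supplied the receptor. Measured 18 h post-dose, normalized to DMSO baseline. Single 25 uM duplicate screen preceded concentration-response follow-up.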
With `O=[N+]([O-])c1ccc(Cl)c([N+](=O)[O-])c1`, the molecule was called inactive. As to `CC(C)[C@@H](Nc1ccc(C(F)(F)F)cc1Cl)C(=O)OC(C#N)c1cccc(Oc2ccccc2)c1` (stereo partly specified), the outcome was inactive. Then `O=c1[nH]c2ccccc2n1C1CCN(CCCC(c2ccc(F)cc2)c2ccc(F)cc2)CC1`, with “inactive”; and `O=C(CCl)Nc1ccccc1`, with “inactive”.

`[F][Sn]([c]1ccccc1)([c]1ccccc1)[c]1ccccc1`: the result was inactive. As to `CC(O)(CS(=O)(=O)c1ccc(F)cc1)C(=O)Nc1ccc(C#N)c(C(F)(F)F)c1` (stereo unspecified), the outcome was inactive.

In the case of `Cc1cc(SCc2sc(-c3ccc(C(F)(F)F)c(F)c3)nc2C)ccc1OCC(=O)O`, the result was inactive. Then `O=S(=O)(c1ccc(Cl)cc1)c1cc(Cl)c(Cl)cc1Cl`, with “inactive”; and `O=c1oc2ccccc2c(O)c1C(CC(O)c1ccc(-c2ccc(Br)cc2)cc1)c1ccccc1` (stereo unspecified), with “inactive”. Regarding `C=CC(=O)[O][Sn]([CH2]CCC)([CH2]CCC)[CH2]CCC`, the result was inactive. On to `OCC(c1ccc(Cl)cc1)c1ccc(Cl)cc1`, for which the molecule was classed as inactive.
